Most compounds without a hit are left out; they make up all but 1.3% or so of the library.
C-LANA FP = blocks KSHV LANA C-terminal domain binding to DNA. MBP-C-LANA/FAM-LBS DNA binding, fluorescence polarization. inhibition, % at 9 µM. 340,000 compounds, 0.078% hits. AID 504423;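 active means highest replicate inhibition at or above 60% at 9 µM, even if other replicates fall short; inactive means all replicates below 60% inhibition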;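 further: 0% = neutral control wells and 100% = 4 µM acridine orange control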
GLD-1 RNA inh = GLD-1-TGE RNA interaction inhibition (C. elegans); Q17339; purified GLD-1 + fluorescein TGE RNA, fluorescence polarization; inhibition, % at 5.96 µM; 320,000 compounds, 0.44% hits; AID 2280;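 active means percent inhibition above a per-plate cutoff, the plate mean of test compounds plus 3 SD, cut at about 30% in these data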;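 further: 0% = DMSO wells with GLD-1 and probe and 100% = wells lacking GLD-1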
MCL1 BIM primary = inhibitors of human MCL1 binding to BIM-BH3 peptide | GST-MCL1 / FITC-Bim-BH3 fluorescence polarization | inhibition, % at 10.9 µM | 320,000 compounds, 0.68% hits | AID 2057;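 active means inhibition above the mean inhibition of all tested compounds plus 3 SD, set per campaign, cut at about 40% in these data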;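 further: 0% = DMSO wells and 100% = unlabeled Bim-BH3 peptide control; higher means more loss of mP so more displacement of Bim peptide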
Keap1-Nrf2 PPI = Keap1-Nrf2 (human) interaction inhibition; Keap1 Kelch-Nrf2 peptide fluorescence polarization, 1536-well; AID 504523; Q14145; inhibition, % at 9.4 µM; 340,000 compounds, 0.15% hits; in the data active means inhibition above about 12%;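 further: human Keap1 Kelch domain with fluorescein labeled Nrf2 9mer peptide probe; 0% = neutral control wells and 100% = peptide positive control; higher means more block of Keap1 binding to Nrf2 peptide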
BCLXL inh = Bcl-xL (human) inhibition; inhibition, % at 10.9 µM; AID 2129; GST-Bcl-xL / FITC-Bim BH3 peptide fluorescence polarization; 320,000 compounds, 0.7% hits;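 active means inhibition above the mean of all tested compounds plus 3 SD, cutoff set per campaign, cut at about 30% in these data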;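 further: 0% = DMSO wells and 100% = unlabeled Bim-BH3 peptide competitor; inhibitors lower millipolarization by displacing the labeled peptide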
E coli Lon inh = E. coli protease La inhibition; purified E. coli Lon protease, fluorescence polarization; inhibition, % at 7.94 µM; 360,000 compounds, 0.42% hits; AID 602123; in the data active means inhibition above about 13%, passing the limit was not always enough;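 further: 0% = enzyme with probe and DMSO and 100% = no enzyme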
Starred values were filed as active, the others as inactive; . = no result given.

SMILES	C-LANA FP	GLD-1 RNA inh	MCL1 BIM primary	Keap1-Nrf2 PPI	BCLXL inh	E coli Lon inh
C=CCNc1nc2cc(-c3cccc(NC(C)=O)c3)sc2c(=O)n1C	.	.	.	.	.	-2
COc1cc(/C=C/C(=O)N2CCN(C(=O)/C=C/c3cc(OC)c(OC)c(OC)c3)CC2)cc(OC)c1OC	1	109*	0	1	4	-4
CCN1CCc2c(C#N)c(N3CCCCC3)nc(NCc3ccccc3)c2C1	2	14	16	1	22	8
CC(=O)c1ccc2cccc3c2c1N=CN3C	1	13	28	1	33*	-13
C/C(=N/NC(=O)c1cc(O)c(O)c(O)c1)c1ccc([N+](=O)[O-])cc1	76*	.	.	-2	.	-7
O=c1cc(C(F)(F)F)[nH]c2ccc(C(F)(F)F)cc12	2	4	-14	-5	-1	-5
N#Cc1sc2nc(-c3ccccc3)cc(-c3ccco3)c2c1N	1	6	16	-5	18	4
CCCNC(=O)CCn1nc(-c2ccc(C)cc2)c2ccccc2c1=O	2	1	0	1	34*	-2
CCOc1ccc2[nH]c3ncccc3c(=O)c2c1	1	26	52*	-1	42*	26
O=C(O)c1ccc2c(c1)NC(=O)C(N1CCCC1)S2 (stereo unspecified)	6	26	41*	4	32*	-10
Cc1ccc(C(=O)CSc2ncn[nH]2)cc1	1	-2	-10	-4	-6	3
O=S(=O)(O)c1cccc2cccc(Nc3ccccc3)c12	96*	7	21	4	11	8
O=c1cc(-c2ccccc2Cl)oc2cccc(O)c12	0	4	6	-7	8	0
Fc1ccccc1N1CCN(c2nc3ccccc3n3nnnc23)CC1	4	23	52*	-3	36*	-39
Cc1ccccc1CS(=O)(=O)Cc1ccc(C(=O)NCc2ccccn2)o1	5	20	37	0	31*	0
Cc1nc2c(OCCC3CCCCC3)cccn2c1N(C)C(=O)CCC1CCCC1	.	.	.	.	.	0
O=C(NCc1cccc(F)c1)c1cccc2c1C(=O)c1ccc(N3CCC(Cc4ccccc4)CC3)cc1S2(=O)=O	17	137*	.	6	.	39*
CCn1c(C)cc(/C=C2/NC(=O)N(c3ccccc3)C2=O)c1C	-1	19	39	1	31*	-8
COc1ccc(-c2ccc(/C=N/N3C(=O)C4C5C=CC(C6CC56)C4C3=O)o2)c([N+](=O)[O-])c1 (stereo unspecified)	0	20	39	0	31*	4
CC1(C)CC(=O)C2=C(C1)N1C(=C(C#N)C2c2ccc(Cl)cc2)N=C(N)c2ccccc21 (stereo unspecified)	0	61*	3	-3	6	-1
N=c1c(C(=O)NCC2CCCO2)cc2c(=O)n3ccccc3nc2n1Cc1cccnc1 (stereo unspecified)	17	10	34	8	37*	-14
CCCCn1nnnc1C1(C)CCC(=O)N1Cc1cccnc1 (stereo unspecified)	.	.	.	.	.	-3
CN(C)C(=O)c1ccc(-n2cnc3ccccc3c2=O)cc1	-2	1	0	-1	-2	7
Cc1cc2cc(CNC(=O)Cc3cccs3)ccc2n1C	0	23	13	-6	12	13
COc1ccccc1NS(=O)(=O)c1cccc(C(=O)N/N=C2\CC(=O)CC(C)(C)C2)c1	3	59*	7	-4	9	21
SMILES	C-LANA FP	GLD-1 RNA inh	MCL1 BIM primary	Keap1-Nrf2 PPI	BCLXL inh	E coli Lon inh
CC1(C)CC(=O)C2=C(C1)N1C(=C(C#N)C2c2ccccc2Cl)N=C(N)c2ccccc21 (stereo unspecified)	1	19	5	2	5	6
NC(Cc1ccc(Cl)cc1)c1csc(Nc2cc(NCCCO)ncn2)n1 (stereo unspecified)	.	.	.	.	.	2
O=C(O)C1=CC(=C(c2ccc(O)c(C(=O)O)c2)c2ccc(O)c(C(=O)O)c2)C=CC1=O	.	92*	108*	.	76*	.
CCc1nc2c(OCCOc3ccccc3)cccn2c1N(C)C(=O)C1CC1	.	.	.	.	.	-9
COCCN1CCn2c(nc3cc(NC(=O)NC4CCCCC4)ccc32)C1	1	5	35	-3	33*	-14
Cn1cccc1CC(=O)N/N=C\c1c2ccccc2cc2ccccc12	0	18	51*	-8	33*	1
CC1(OC(=O)C2CCCC2)C(=O)C=C2C=C(c3ccsc3)N(C3CC3)C=C2C1=O (stereo unspecified)	1	12	27	-5	19	8
C=CCOc1ccc(C2C(C(=O)c3ccco3)=C(O)C(=O)N2c2nnc(C)s2)cc1 (stereo unspecified)	-4	21	27	1	33*	0
Nc1c(-c2ccc(Cl)cc2)cnc2c(-c3ccccc3)cnn12	2	0	6	2	6	4
CCCCCCc1cc2cc(S(=O)(=O)c3ccc(F)cc3)c(=O)oc2cc1O	1	60*	1	-3	10	7
C[C@@H](NC(=O)[C@@H]1Cc2ccccc2CN1)C(=O)NC1CCCCC1	1	-2	1	-3	-2	-7
CCN(CC(=O)Nc1c(C(=O)OC)[nH]c2ccccc12)c1ccc2c(c1)OCO2	1	3	37	-3	44*	10
CC(C)CN(C(=O)CCCSc1nc2ccccc2[nH]1)c1c(N)n(Cc2ccccc2)c(=O)[nH]c1=O	4	22	-4	-2	12	18
O=C1NC[C@H](Cc2ccc(O)cc2)N(C[C@@H]2CCCN2C[C@H](Cc2ccc(O)cc2)N2C[C@H](Cc3ccccc3)N(CCc3ccccc3)C(=O)C2=O)C1=O	.	.	.	.	.	-8
CC1=C(C(=O)NCc2ccccc2)C(c2ccc(C)o2)n2ncnc2N1 (stereo unspecified)	3	30	42*	-1	38*	-1
CCc1ccc(OCc2nnc(SCC(=O)NCc3ccco3)o2)cc1	0	-3	-5	1	54*	-9
O=c1[nH]c(=S)[nH]c2c1[C@H](C1CC1)O[C@H](CCc1ccccc1)C2	.	.	.	.	.	-3
CCN(CC(=O)Nc1ccccc1C(F)(F)F)C(=O)CN1C(=O)NC(C)(c2ccccc2)C1=O (stereo unspecified)	-1	3	-5	4	-4	-3
C(=N\NC1=Nc2cccc3cccc1c23)/c1ccccc1	-2	32*	-20	-3	-2	-65
Oc1c(Br)cc(Br)cc1/C=N/n1c(-c2ccccc2)n[nH]c1=S	-7	-3	0	-4	-18	-10
CC(C)C[C@@H]1COc2cc(N3CCC[C@H]3CO)ccc2S(=O)(=O)N1	.	.	.	.	.	1
Cc1ccccc1NC(=O)NCCCN1CCCC1	0	9	-3	4	-5	0
O=C(Nc1ccccc1C(=O)N1CCCCC1)NC1CCCCC1	-2	-3	2	0	5	3
Cc1nnsc1C(=O)N/N=C/c1ccc2ccccc2c1O	0	-57	84*	4	75*	-88
NS(=O)(=O)c1ccc(CCNC(=O)CCc2nc3ccccc3s2)cc1	0	1	-2	-1	-2	-10
O=C(CSc1nnnn1-c1cccc2c1CCCC2)N1CCCC1	1	-5	4	-3	3	1
CCc1nc2ccc(C(=O)NCc3cccs3)cn2c1N(CC)CCOC	.	.	.	.	.	4
N#C/C(=C/c1ccco1)c1nc2ccccc2s1	0	11	5	-3	33*	1

From PubChem BioAssay
